PubChem BioAssay (Tox21)
Records with an inconclusive call do not appear. Calls of active or inactive are those of the source. The call rests on the fitted dose curve; in most records, active means well fitted curve in the direction sought with a large enough effect in the repeat runs; inconclusive means weak or mixed curves; inactive means no such curve, though single readings can be large; an effect the other way counts as inactive or inconclusive.

Assays:
[1] = Human pregnane X receptor (PXR) small molecule agonists, qHTS cell viability counter screen (AID 1346977); further: nearly all actives have a fitted effect of over 50% in size
Summary of the method: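 PXR-Luc HepG2 cells in medium with 5% charcoal-stripped FBS were pre-incubated 5hr, then exposed to compounds for 24hr at 37C. Viability was read in the same wells by CellTiter-Fluor fluorescence, reagent added after 23hr with a 1hr incubation.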

[2] = Caspase-3/7 induction in HepG2 cells by small molecules, qHTS assay (AID 1346978); further: nearly all actives have a fitted effect of over 15% in size
Summary of the method: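 Wild-type HepG2 cells (2,000/well) were settled 5 h at 37 C, 5% CO2, then exposed to compounds in DMSO for 17 h. Caspase-3/7 activity was read by luminescence 30 min after adding Caspase-Glo 3/7 reagent at room temperature.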

[3] = Caspase-3/7 induction in CHO-K1 cells by small molecules, qHTS cell viability counter screen (AID 1346979); further: nearly all actives have a fitted effect of over 35% in size
Summary of the method: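 Wild-type CHO-K1 cells were seeded at 1,500 per well, rested 5hr at 37 C, then exposed to compounds in DMSO. After 16hr, CellTiter-Fluor reagent was added and fluorescence read 1hr later as the viability measure.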

[4] = Caspase-3/7 induction in CHO-K1 cells by small molecules, qHTS assay (AID 1346980); further: nearly all actives have a fitted effect of over 15% in size
Summary of the method: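 Wild-type cells were seeded at 1,500 per well and settled 5 hr at 37 C, 5% CO2, then exposed to DMSO-dissolved compounds for 17 hr. Caspase-Glo 3/7 reagent was added, and luminescence was read after 30min at room temperature.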

[5] = Caspase-3/7 induction in HepG2 cells by small molecules, qHTS cell viability counter screen (AID 1346981); further: series mostly up to about 92 µM; nearly all actives have a fitted effect of over 30% in size
Summary of the method: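 Counter screen for cytotoxicity: HepG2 exposed 16 hr to compounds, then CellTiter-Fluor viability signal (fluorescence, 1 hr reagent incubation).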

[6] = target: Cytochrome P450 2D6 (Homo sapiens) (UniProt P10635); experiment: Cytochrome P450 Family 2 Subfamily D Member 6 (CYP2D6) small molecule antagonists: luciferase reporter qHTS assay (AID 1671196); further: nearly all actives have a fitted effect of over 50% in size; further: potency means the concentration at half of the fitted maximal effect
Sequence of Cytochrome P450 2D6 (Homo sapiens) (P10635 whole entry, looked up): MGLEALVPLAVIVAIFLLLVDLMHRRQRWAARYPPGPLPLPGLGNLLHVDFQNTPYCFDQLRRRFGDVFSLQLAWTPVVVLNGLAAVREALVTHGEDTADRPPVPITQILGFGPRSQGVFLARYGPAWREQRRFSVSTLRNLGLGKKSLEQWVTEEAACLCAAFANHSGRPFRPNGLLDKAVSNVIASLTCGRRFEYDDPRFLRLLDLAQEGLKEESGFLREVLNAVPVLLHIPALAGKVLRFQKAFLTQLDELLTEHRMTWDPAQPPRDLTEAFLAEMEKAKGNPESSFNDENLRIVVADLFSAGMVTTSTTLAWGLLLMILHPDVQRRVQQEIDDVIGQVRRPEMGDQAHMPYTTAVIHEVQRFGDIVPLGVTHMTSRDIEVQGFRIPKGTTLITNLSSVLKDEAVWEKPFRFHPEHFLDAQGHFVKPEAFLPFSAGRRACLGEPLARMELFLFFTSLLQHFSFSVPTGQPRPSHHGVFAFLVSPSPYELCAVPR
Summary of the method: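 Inhibition of CYP2D6 was gauged by loss of luminescence, since light produced tracks the luciferin generated from a proluciferin substrate. A 10 min room-temperature preincubation preceded 1 h NADPH-supported turnover.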

[7] = target: Nuclear receptor subfamily 1 group I member 2 (Homo sapiens) (UniProt O75469); experiment: Human pregnane X receptor (PXR) small molecule agonists, qHTS assay (AID 1346982); further: nearly all actives have a fitted effect of over 35% in size
Sequence of Nuclear receptor subfamily 1 group I member 2 (Homo sapiens) (O75469 whole entry, looked up): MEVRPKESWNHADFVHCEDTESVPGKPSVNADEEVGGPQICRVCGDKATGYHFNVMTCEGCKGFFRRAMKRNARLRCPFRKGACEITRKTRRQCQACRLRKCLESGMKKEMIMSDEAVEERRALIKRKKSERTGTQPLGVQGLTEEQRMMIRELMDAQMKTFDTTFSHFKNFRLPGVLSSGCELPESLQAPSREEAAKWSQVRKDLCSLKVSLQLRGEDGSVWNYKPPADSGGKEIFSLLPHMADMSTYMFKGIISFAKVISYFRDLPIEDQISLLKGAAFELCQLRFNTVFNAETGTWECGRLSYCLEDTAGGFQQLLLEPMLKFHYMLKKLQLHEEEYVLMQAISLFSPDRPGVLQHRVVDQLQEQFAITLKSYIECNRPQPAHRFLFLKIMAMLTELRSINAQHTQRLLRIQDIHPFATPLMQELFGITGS
Summary of the method: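 Luminescence (ONE-Glo, 30 min RT) after 24 hr compound exposure of PXR-Luc HepG2 cells; cells rested 5 hr post-plating in 5% charcoal-stripped FBS medium.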

[8] = target: Nuclear receptor subfamily 1 group I member 2 (Rattus norvegicus) (UniProt Q9R1A7); experiment: Rat pregnane X receptor (rPXR) activation by small molecules, qHTS assay (AID 1346983); conditions: rPXR luciferase reporter cells, One-Glo luminescence, 24 h; max activation: active compounds read high; further: nearly all actives have a fitted effect of over 20% in size
Sequence of Nuclear receptor subfamily 1 group I member 2 (Rattus norvegicus) (Q9R1A7 whole entry, looked up): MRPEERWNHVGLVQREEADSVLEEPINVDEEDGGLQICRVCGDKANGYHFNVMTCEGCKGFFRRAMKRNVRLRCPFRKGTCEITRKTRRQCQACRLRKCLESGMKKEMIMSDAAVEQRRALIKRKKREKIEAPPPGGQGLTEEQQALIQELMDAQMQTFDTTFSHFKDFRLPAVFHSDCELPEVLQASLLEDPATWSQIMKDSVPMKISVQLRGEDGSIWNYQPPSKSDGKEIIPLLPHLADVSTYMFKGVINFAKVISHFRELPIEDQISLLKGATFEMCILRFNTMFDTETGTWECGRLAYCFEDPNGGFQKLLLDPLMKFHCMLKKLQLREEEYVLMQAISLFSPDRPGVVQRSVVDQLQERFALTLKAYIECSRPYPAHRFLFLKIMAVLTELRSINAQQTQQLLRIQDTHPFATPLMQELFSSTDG
Summary of the method: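 Cell-based rPXR luciferase reporter assay, 2,000 cells per well, rested 5hr at 37 C before compound addition in DMSO, then 24 hr at 37 C. One-Glo reagent was added and luminescence read after 30 min at room temperature.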
On the % scale 0 is the no-effect control and ±100 the full control effect.

CC(C)CC=O
inactive: Potency [1] | outcome [2] | Potency [3] | Potency [4] | Potency [5] | Potency [6]

SC1CCCC1
inactive: Potency [1] | outcome [2] | Potency [3] | Potency [4] | Potency [5] | Potency [7] | Potency [6]

c1ccc(CNCc2ccccc2)cc1
active: Potency [6] 1.12 µM
inactive: Potency [1] | outcome [2] | Potency [3] | Potency [4] | Potency [5] | Potency [7]

CC(=O)OCCc1ccccc1
inactive: Potency [1] | outcome [2] | Potency [3] | Potency [4] | Potency [5] | Potency [7] | Potency [6]

CCN(CCO)CCCC(C)Nc1ccnc2cc(Cl)ccc12 (centres undefined)
inactive: activity change, negative = cytotoxicity [1] 4.23% [at 8.39 µM] | caspase activation [2] 0.0326% [at 8.39 µM] | activity change, negative = cytotoxicity [3] 0.797% [at 8.39 µM] | caspase-3/7 activation [4] -0.893% [at 8.39 µM] | activity change, negative = cytotoxicity [5] 3.29% [at 8.39 µM] | max activation [8] -3.7%

COc1ccc(C(C)=O)cc1
inactive: Potency [1] | outcome [2] | Potency [3] | Potency [4] | Potency [5] | Potency [7] | Potency [6]

N#Cc1cc2ccccc2c2ccccc12
inactive: Potency [1] | outcome [2] | Potency [3] | Potency [4] | Potency [5] | Potency [6]

CC(C)(C)c1cc(CCC(=O)OCC(COC(=O)CCc2cc(C(C)(C)C)c(O)c(C(C)(C)C)c2)(COC(=O)CCc2cc(C(C)(C)C)c(O)c(C(C)(C)C)c2)COC(=O)CCc2cc(C(C)(C)C)c(O)c(C(C)(C)C)c2)cc(C(C)(C)C)c1O
inactive: Potency [1] | outcome [2] | Potency [3] | Potency [4] | Potency [5] | Potency [7] | Potency [6]

CC(C)c1cccc(C(C)C)c1NC(=O)NS(=O)(=O)c1cc(C(C)(C)O)co1
inactive: Potency [1] | outcome [2] | Potency [3] | Potency [4] | Potency [5] | Potency [7] | Potency [6]

C=CC[N+]1([C@H]2C[C@H]3[C@@H]4CC[C@H]5C[C@H](OC(C)=O)[C@@H](N6CCCCC6)C[C@]5(C)[C@H]4CC[C@]3(C)[C@H]2OC(=O)CC)CCCCC1
active: Potency [6] 11 µM
inactive: Potency [1] | outcome [2] | Potency [3] | Potency [4] | Potency [5]

COC(Cc1ccccc1)OC
inactive: Potency [1] | outcome [2] | Potency [3] | Potency [4] | Potency [5] | Potency [7] | Potency [6]

Cc1cccc(C(C)(C)C)c1O
inactive: Potency [1] | outcome [2] | Potency [3] | Potency [4] | Potency [5] | Potency [6]

CCCCCC/C=C/C=O
inactive: Potency [1] | outcome [2] | Potency [3] | Potency [4] | Potency [5] | Potency [7] | Potency [6]

CC/C(=C\C(=N/O)C(N)=O)C(C)[N+](=O)[O-] (centres undefined)
inactive: Potency [1] | outcome [2] | Potency [3] | Potency [4] | Potency [5] | Potency [7] | Potency [6]

CCCc1ccccc1
inactive: Potency [1] | outcome [2] | Potency [3] | Potency [4] | Potency [5] | Potency [6]
